Results from PubChem BioAssay (NCI).
Compounds without any hit were thinned out: in the full panel of roughly 83,000, 20% have a hit.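 Percent growth is the endpoint: 0 to 100 indicates growth inhibition (40 means 60% inhibition), 0 means no net growth, and negative values indicate cell death.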 A number with no mark means an inactive call. Calls of active or inactive are those of the source. Rule for the calls: active = growth percent below 10; inactive = the rest.

Assays:
Assay in all cases: NCI-60 one-dose screen, 48 h (100 = growth as untreated, 0 = no growth, -100 = all killed)
Details in all cases: 10 µM unless noted
SK-MEL-2 melanoma = test system: SK-MEL-2 melanoma
EKVX NSCLC = test system: EKVX NSCLC
SN12C renal = test system: SN12C renal
UO-31 renal = test system: UO-31 renal
TK-10 renal = test system: TK-10 renal
ACHN renal = test system: ACHN renal
CAKI-1 renal = test system: CAKI-1 renal
A498 renal = test system: A498 renal
CCRF-CEM leukemia = test system: CCRF-CEM leukemia
MOLT-4 leukemia = test system: MOLT-4 leukemia

SMILES | growth (SK-MEL-2 melanoma) | growth (EKVX NSCLC) | growth (SN12C renal) | growth (UO-31 renal) | growth (TK-10 renal) | growth (ACHN renal) | growth (CAKI-1 renal) | growth (A498 renal) | growth (CCRF-CEM leukemia) | growth (MOLT-4 leukemia)
CC(C)C1=NOC(=O)C1=Cc1cn(-c2ccccc2)nc1-c1ccccc1 | 99.2% | 99.3% | 79.2% | 70.2% | 82.3% | 84.5% | 57.7% | 93.6% | 8.48% (active) | 7.72% (active)
O=C(NCc1ccc(Cn2c(=O)sn(-c3ccccc3)c2=O)cc1)OCc1ccc2c(Br)cc(Br)c(O)c2n1 | -52.4% (active) | -92.3% (active) | -61.4% (active) | -100% (active) | -90.5% (active) | -100% (active) | -74.9% (active) | -41.6% (active) | 4.61% (active) | 2% (active)
Clc1ccccc1/C=N\Nc1ccccn1 | 92.8% | 76.2% | 92.2% | 66.8% | 66.7% | 87.7% | 80.2% | 110% | 95.1% | 83.5%
Cc1ccc(S(=O)(=O)n2cc(C(=O)C(=O)N3CCCCC3)c3ccccc32)cc1 | 90.6% | 74.8% | 85.3% | 53.6% | 103% | 65.6% | 58.9% | 90.8% | 74.9% | 86.9%
C#C[C@]1(O)CC[C@H]2[C@@H]3CC=C4c5nc(N)sc5CC[C@]4(C)[C@H]3CC[C@@]21C | 58.8% | 53.7% | 82.2% | 90.4% | 80.4% | 79.6% | 54.9% | 36.4% | 77.7% | 36.9%
CCCCCCNC(=O)Nc1ncnc2c1ncn2-c1ccccc1 | 91.3% | 92.2% | 97.3% | 58.4% | 94% | 90.7% | 85.8% | 83.1% | 103% | 102%
CC(C)CCSc1nc(N)nc2nc[nH]c12 | 109% | 109% | 92.8% | 86.1% | 154% | 91.5% | 108% | 116% | 102% | 116%
C=C(C)C1CCC2(C(=O)O)CCC3(C)C(CCC4C5(C)CCC(OC(=O)NCc6ccccc6)C(C)(C)C5CCC43C)C12 (stereo not given) | 54.6% | 29.1% | 42.3% | 40.3% | 59.2% | 30.3% | 16.1% | 56.3% | 36.6% | 29.4%
CCN(CC)c1ccc2cc(C(Nc3ccc(C)cc3)c3nnnn3C(C)(C)C)c(=O)oc2c1 (stereo not given) | 94.3% | 86.9% | 91.8% | 72.5% | 90.7% | 98.2% | 79.2% | 94.7% | 98.6% | 65.5%
CC1=C/C(=C(\c2cc(C)c(O)c(C(=O)O)c2)c2c(Cl)cccc2Cl)C=C(C(=O)O)C1=O | 104% | 95.3% | 97.1% | 67.8% | 108% | 92.7% | 88.1% | 110% | 103% | 102%
O=C(O)CC1CCCCC1c1ccccc1 (stereo not given) | 97.7% | 115% | 105% | 75.2% | 100% | 102% | 103% | 122% | 101% | 109%
CCc1ccc(NC(=O)N[C@@H](Cc2cc(F)cc(F)c2)C(=O)N[C@@H]2C(=O)N3C[C@H](O)C[C@H]3C(=O)N3CCOC[C@H]3C(=O)N[C@@H](C)C(=O)N3C[C@H](C)C[C@H]3C(=O)O[C@H]2C)cc1 | 29% | 79% | 24.3% | 78.7% | 95.8% | 103% | 84.4% | 38.6% | 50.9% | 43.3%
CC(C)=CC/C=C(/C)[C@H]1CC[C@]2(C)[C@@H]1CC[C@@H]1[C@@]3(C)CC/C(=N/O)C(C)(C)[C@@H]3CC[C@]12C | 59.2% [100 µM] | 72.2% [100 µM] | 41% [100 µM] | 58.3% [100 µM] | 82% [100 µM] | 54.3% [100 µM] | 57.4% [100 µM] | 88.8% [100 µM] | 38.4% [100 µM] | 27.6% [100 µM]
Nc1nc(N)c2c(n1)NC(c1ccc(F)cc1)C1CCc3ccccc3C1=N2 (stereo not given) | 97.7% | 45.3% | 63.1% | 59.7% | 36.3% | 49.7% | 44.8% | 58.1% | 35.9% | 19.9%
COc1ccc2[nH]c(C(=O)N3CCN(C(=O)OCc4ccc5c(Br)cc(Br)c(O)c5n4)CC3)cc2c1 | -89.5% (active) | -76% (active) | -86.8% (active) | -100% (active) | -99.5% (active) | -100% (active) | -96% (active) | -97% (active) | -11.8% (active) | -22.3% (active)
COc1ccc2c(c1)c(-c1noc(-c3cn(C)c4ncc(F)cc34)n1)cn2C | 94% | 65% | 52.7% | 85.1% | 86.2% | 84.4% | 76.6% | 65.7% | 99% | 87.6%
C#C[C@]1(O)CC[C@H]2[C@@H]3CC=C4c5nc(Nc6ccc(OC)cc6OC)sc5CC[C@]4(C)[C@H]3CC[C@@]21C | -10.1% (active) | 24.7% | 37.6% | 13.2% | 51.3% | 32.6% | 26.4% | -56% (active) | 16.9% | 4.56% (active)
COCc1nc2ccccc2[nH]1 | 102% | 93.9% | 104% | 87.3% | 97.3% | 99.9% | 93.4% | 104% | 105% | 93%
CCOC(=O)Nc1ccc2c(c1)/C(=N\NC(=S)NC)c1ccccc1-2 | 101% | 79.7% | 73.8% | 104% | 76.7% | 83.7% | 81.4% | 33.6% | 61.8% | 87.4%
CC(=O)OC[C@]12CC[C@@H](C(=O)CBr)[C@@H]1[C@H]1CC[C@@H]3[C@@]4(C)CCCNC(C)(C)[C@@H]4CC[C@@]3(C)[C@]1(C)CC2 | -80.8% [100 µM] (active) | -81% [100 µM] (active) | -37.8% [100 µM] (active) | -99.3% [100 µM] (active) | -92.4% [100 µM] (active) | -90.1% [100 µM] (active) | -96.1% [100 µM] (active) | -84.5% [100 µM] (active) | -32.5% [100 µM] (active) | -23.2% [100 µM] (active)
Cc1ccc(NC(=O)N[C@@H](Cc2cc(F)cc(F)c2)C(=O)N[C@@H]2C(=O)N3CCC[C@H]3C(=O)N3CCCC[C@H]3C(=O)N[C@@H](C)C(=O)N3C[C@H](C)C[C@H]3C(=O)O[C@H]2C)cc1 | 35.2% | 28.2% | 18.1% | 25.2% | 47.6% | 23.6% | 13.7% | -1.49% (active) | 54.8% | 30.9%
CCOC(=O)c1cc(C(=O)c2ccc(OC)c(OC)c2)n2ccc(-c3ccccn3)cc12 | 70.9% | 92.2% | 60.6% | 76.3% | 55.4% | 30% | 78.7% | 42.1% | 111% | 124%
Cc1cnc([C@]23CC[C@@H](C)[C@H](C)[C@H]2C2=CC[C@@H]4[C@@]5(C)Cc6c([nH]c7ccccc67)C(C)(C)[C@@H]5CC[C@@]4(C)[C@]2(C)CC3)o1 | 77.4% [100 µM] | 74% [100 µM] | 36.7% [100 µM] | 39% [100 µM] | 64.2% [100 µM] | 42.7% [100 µM] | 49.7% [100 µM] | 91.9% [100 µM] | 64% [100 µM] | 50.5% [100 µM]
